In PubChem BioAssay (Tox21):
Inconclusive results are not listed. Activity calls are given as the source filed them. Calls follow the shape of the full dose curve.

Test: qHTS assay to identify small molecule agonists or antagonists of the thyroid stimulating hormone receptor (TSHR) signaling pathway - wild type cell line counter screen (AID 1259384)
Conditions: HEK293 wild type, cAMP HTRF counter-screen, active compounds read high; series mostly up to 92.4 µM; cAMP activity change: at the top concentration
From the text: U.S. Tox21 Program National Center for Advancing Translational Sciences [NCATS] NIH Chemical Genomics Center [NCGC] U.S. Environmental Protection Agency [EPA] National Institutes of Environmental Health Sciences [NIEHS] National Toxicology Program [NTP] U.S. Food and Drug Administration [FDA] Tox21 Assay Overview: TSHR is the receptor for thyrotropin (thyroid stimulating hormone or TSH), a member of the glycoprotein hormone family. TSH is released by the anterior pituitary gland and is the main regulator of thyroid gland growth and development. Upon binding circulating thyrotropin, a G-protein signal cascade activates adenylyl cyclase and […] cAMP concentration is increased. cAMP is a key second messenger involved extensively in cellular signal transduction pathways associated with the majority of G-protein coupled receptors (GPCRs). The activation of these GPCRs by neurotransmitters, lipids, nucleotides, peptides and hormones results in the activation or the inhibition of plasma membrane-bound adenylate cyclase through heterotrimeric G-proteins. A cell-based TSHR-Hek293 assay can be used to identify TSHR agonists. To eliminate the false positive compounds identified from screening a cell-based TSHR-Hek293 cell line, cAMP assay in a wild type Hek293 cells was used as a counter screening.
Tox21 Assay Protocol Summary: Hek293 cells (wild type) were dispensed at 800 cells/4 uL/well in 1536-well white plates using a Multidrop dispenser. After the assay plates were incubated at a 37 C/5% CO2 incubator for 18 hrs, 23 nL of compounds dissolved in DMSO, positive controls or DMSO only was transferred to the assay plate by a pin tool, followed by 1 ul medium containing Ro20-1724. After 30 min of incubation at room temperature, 2.5 ul/well of cAMP-d2 and 2.5 ul/well of anti-cAMP-cryptate were added respectively into the assay plates using a Flying Reagent Dispenser. The plates were incubated at room temperature for 1 hr. The fluorescence intensity in the plates was measured using an Envision plate reader. Each test compound was measured at 15 concentrations and in triplicates.
% is scaled to controls: 0 for no effect and ±100 for the full control effect.

| SMILES | cAMP activity change | outcome |
| --- | --- | --- |
| O=C(N[C@@H](c1ccccc1)[C@@H]1CCCCN1)c1cccc(C(F)(F)F)c1Cl | 2.65% (inactive) | – |
| NC(=O)Nc1ccc(Cl)cc1 | 3.48% (inactive) | – |
| O=C(O)Cc1ccc(-c2ccccc2)cc1 | 1.61% [at 42.5 µM] (inactive) | – |
| C1COCO1 | -1.39% (inactive) | – |
| CC1=CC(=O)CC(C)(C)C1(O)/C=C/C(C)=C\C(=O)O (stereo not given) | -0.952% (inactive) | – |
| CCc1nn(CCCN2CCN(c3cccc(Cl)c3)CC2)c(=O)n1CCOc1ccccc1 | -2.31% [at 42.5 µM] (inactive) | – |
| Nc1ccc(Cl)cc1[N+](=O)[O-] | -0.007% (inactive) | – |
| Cc1nccn1-c1ccc(Sc2cccc(C3(C(N)=O)CCOCC3)c2)cc1 | 1.97% (inactive) | – |
| CC(=O)Oc1ccc(C(=C2CCCCC2)c2ccc(OC(C)=O)cc2)cc1 | 7.85% [at 42.5 µM] (inactive) | – |
| CNCCCC1c2ccccc2C=Cc2ccccc21 | -1.71% [at 42.5 µM] (inactive) | – |
| CCCCCCCCCCCCCCCCBr | -0.461% [at 18.9 µM] (inactive) | – |
| CN(C)CCOC1=Cc2ccccc2Sc2ccc(Cl)cc21 | 5.77% [at 42.5 µM] (inactive) | – |
| CC1CC(=O)NN=C1c1ccc(NCC(C)(C)NCC(O)COc2cc(Cl)ccc2C#N)cc1 (stereo not given) | 2.76% [at 42.5 µM] (inactive) | – |
| CCCC(=O)O[C@]1(C(=O)COC(=O)CC)CC[C@H]2[C@@H]3CCC4=CC(=O)CC[C@]4(C)[C@H]3[C@@H](O)C[C@@]21C | 6.72% [at 18.9 µM] (inactive) | – |
| OCCSc1ccccc1 | 1.14% (inactive) | – |
| CCCC1C(CC)=CC(CC)=CN1c1ccccc1 (stereo not given) | -6.58% (inactive) | – |
| CO/N=C1\CN(c2nc3c(cc2F)c(=O)c(C(=O)O)cn3C2CC2)CC1CN (stereo not given) | 1.25% [at 42.5 µM] (inactive) | – |
| O=C(O)C(Cc1cc(I)c(O)c(I)c1)c1ccccc1 (stereo not given) | 7.21% [at 42.5 µM] (inactive) | – |
| CCCCCCOC(=O)C(C)C | 0.574% (inactive) | – |
| CC(C)(C)C(=O)O | -0.23% (inactive) | – |

| SMILES | cAMP activity change | outcome |
| --- | --- | --- |
| COCc1c(C(C)C)nc(C(C)C)c(/C=C/[C@@H](O)C[C@@H](O)CC(=O)O)c1-c1ccc(F)cc1 | – | inactive |
| CC(C)CCCCCOC(=O)CCCCC(=O)OCCCCCC(C)C | 2.31% (inactive) | – |
| O=C(CCCCCCC(=O)Nc1ccccc1)NO | -6.34% [at 42.5 µM] (inactive) | – |
| c1cnc2c(n1)CCCC2 | 0.0992% (inactive) | – |
| CCCCCCCC/C=C\CCCCCCCC(=O)OC | 4.22% (inactive) | – |
| CC(Cl)C(Cl)Cl (stereo not given) | -0.306% (inactive) | – |
| CCCCC(CC)CNCC(CC)CCCC (stereo not given) | 5.12% (inactive) | – |
| CC(CCO)CCc1ccccc1 (stereo not given) | -5.1% (inactive) | – |
| C=C(C)C(=O)OCCOC(=O)CC(C)=O | 4.21% (inactive) | – |
| Cc1nc2ccccc2s1 | 7.27% (inactive) | – |
| CN1Cc2cc(C(=O)N3CCC(C4CCNCC4)CC3)ccc2N[C@@H](CC(=O)O)C1=O | -7.24% [at 42.5 µM] (inactive) | – |
| C/C=C/C=C/CCCCCCCO | 2.99% (inactive) | – |
| Cc1ccc(S(=O)(=O)NC2CCCCC2)cc1 | -1.93% (inactive) | – |
| Cc1ccnc2ccccc12 | -5.04% (inactive) | – |
| CCOC(=O)N1CCC(n2c(=O)[nH]c3cc(Cl)ccc32)CC1 | 2.72% [at 42.5 µM] (inactive) | – |
| CCOC(=N)CC(=O)OCC | -0.0928% (inactive) | – |
| Cc1cnc(C)c(C)n1 | 0.477% (inactive) | – |
| c1cc[c]([Bi]([c]2ccccc2)[c]2ccccc2)cc1 | 0.283% (inactive) | – |
| CNC(=S)NC | 2.76% (inactive) | – |
| c1ccc(COCc2ccccc2)cc1 | -0.449% (inactive) | – |
